The campaign covered roughly 96,000 compounds. About 20,000 (21%) were called active.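 Rule for the calls: active = CYP2C19 inhibition above a set limit at 5 µM in the primary screen (cut at about 50% in these data); inactive = the rest.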 The list is a sample of the results.
Target: Cytochrome P450 2C19 (Homo sapiens) (UniProt P33261)
Assay: blockers of cytochrome P450 2C19 activity – biochemical, luminescence, ADME assay, primary screen (AID 778);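 note: plate controls were negative control wells for no effect and 2.5 mM tranylcypromine positive control for full effect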
Settings: CYP2C19 Supersomes, luciferin-H EGE luminescence, 30 min; at 5 µM; stronger effect = higher value

Sequence of Cytochrome P450 2C19 (Homo sapiens) (P33261 whole entry, looked up): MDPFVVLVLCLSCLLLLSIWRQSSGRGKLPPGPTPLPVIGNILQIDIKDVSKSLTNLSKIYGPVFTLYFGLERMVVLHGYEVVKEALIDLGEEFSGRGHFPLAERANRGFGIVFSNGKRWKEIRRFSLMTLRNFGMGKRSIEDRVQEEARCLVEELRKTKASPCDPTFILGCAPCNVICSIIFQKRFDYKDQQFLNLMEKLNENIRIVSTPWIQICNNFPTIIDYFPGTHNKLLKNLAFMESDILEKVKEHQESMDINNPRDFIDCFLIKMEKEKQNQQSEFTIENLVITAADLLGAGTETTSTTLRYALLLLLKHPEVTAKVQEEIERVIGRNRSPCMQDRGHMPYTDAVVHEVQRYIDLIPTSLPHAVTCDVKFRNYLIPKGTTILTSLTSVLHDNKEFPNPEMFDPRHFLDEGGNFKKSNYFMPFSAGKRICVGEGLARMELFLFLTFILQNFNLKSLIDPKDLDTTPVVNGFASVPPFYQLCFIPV

inhibition, active:
Cc1cc2cc(CNC(=O)c3cccs3)ccc2[nH]1 86.8%, O=C(c1cccc(C(=O)N2CCN(c3ccc(F)cc3)CC2)c1)N1CCN(c2ccc(F)cc2)CC1 81.8%, O=C(NC1CCCC1)c1ccc(Br)s1 71.3%, Cc1nnc(N(Cc2ccco2)C(=O)c2ccno2)s1 80.5%, CCOc1ccccc1C1CC(c2ccc(Cl)cc2)Nc2nc(N)nn21 (stereo not drawn) 90.2%, CCCCOC(=O)Cn1c(=O)n(CC(=O)OCCCC)c2cc(C)ccc21 55.8%, COc1ccc(OC)c(C(=O)c2coc3ccc(O)c(CN4CCOCC4)c23)c1 52.4%, CCOc1ccccc1NC(=O)C12CC3CC(C1)CC(c1ccc(C)cc1)(C3)C2 51.9%, CCOC(=O)c1cc2occc2n1CC(=O)NC1CCC(C)CC1 (stereo not drawn) 56.3%, CN(CCCC(=O)Nc1nccs1)S(=O)(=O)c1ccc(Cl)cc1 51%

inhibition, inactive:
CCN(c1ccccc1)S(=O)(=O)c1ccc(C(=O)Nc2nccs2)cc1 -4.3%, CCOc1ccc(C(O)Cn2c(=N)n(CCN3CCCCC3)c3ccccc32)cc1 (stereo not drawn) 9.8%, CSc1cc(C)n(-c2ccccc2C)c(=S)c1C(C)=O -14.7%, COc1ccc(NC(=O)NC2CC3CCCC(C2)N3Cc2ccccc2)cc1 (stereo not drawn) 0.4%, CC(=O)c1c(C)[nH]c(C(=O)NCCCN2CCCC2)c1C -10.9%, COC(=O)c1ccc(CSc2nncn2C)cc1 39.9%, Fc1ccc(N2N=C(c3cccs3)CC2c2ccco2)c(F)c1 (stereo not drawn) 2.3%, CN(NC(=O)c1ccccc1)c1nc2ccccc2nc1C(F)(F)F 35.4%, COc1cc(C(=O)OC(C)C(=O)NCC2CCCCC2)cc(NC(=O)c2ccco2)c1OC (stereo not drawn) 38.3%, COc1ccc(C2C(C#N)=C(/N=C/N3CCOCC3)OC3=C2C(=O)CC(C)(C)C3)cc1OC (stereo not drawn) 21%, COc1cccc(N2CCN(C(=O)C3CCCN(S(=O)(=O)c4cnc[nH]4)C3)CC2)c1 (stereo not drawn) 25.3%, CC(C)N(C(=O)COC(=O)c1ccccc1C(=O)N1CCN(c2ccc(F)cc2)CC1)C(C)C 44.2%, CC(C)C1N=C2c3ccccc3N=C(SCC(=O)c3ccc(O)c(O)c3)N2C1=O (stereo not drawn) 16.6%, O=C(O)c1cc(S(=O)(=O)N2CCCCCC2)c(Cl)cc1Cl 0%, CCCCNc1ccc(C(=O)Nc2cccc(C)n2)cc1[N+](=O)[O-] -3%, O=C(CCCn1c(=O)oc2ccccc21)Nc1cccnc1 24.5%, COc1cc(OC)c(C(=O)NC2CCCCCC2)cc1OC 43.7%, O=C1CCCc2c1[nH]c1ccc(Br)cc21 15.9%, COc1ccc(-c2oc3ncn(Cc4ccco4)c(=N)c3c2-c2ccc(OC)cc2)cc1 33.8%, COCCCNC(NC(=O)c1ccc(C)cc1)C(Cl)(Cl)Cl (stereo not drawn) 24.3%, CCOCCCNC(=O)C(NC(=O)c1ccc(=O)[nH]c1)c1ccc(Cl)cc1 (stereo not drawn) -4.8%, Cc1cccc(CSc2nnc(NC(=O)CSc3nnc(C)s3)s2)c1 20.2%, CN1CCN(c2ccc([N+](=O)[O-])c(Sc3nc4ccccc4[nH]3)c2)CC1 33.8%, COC(=O)c1c(-c2ccc(C)cc2)csc1N 24.4%, COc1ccc(-c2[nH]nc(-c3ccccc3)c2-c2nc3ccccc3[nH]2)cc1 11.3%, CCOc1ccc(Nc2oc(Cc3ccccc3)nc2C#N)cc1 30.6%, O=C(CN1CCSCC1)N/N=C/c1ccc(F)cc1F 3.1%, O=C(/C=C/c1ccc(Cl)cc1Cl)NCc1ccco1 31.8%, Cc1ccc2nc(-c3ccccc3)cc(C(=O)O)c2c1 -3.4%, Cc1c(-c2ccccc2)cn2c1-c1ccc(C)n1CC2 1.7%, COC(=O)c1sccc1N/N=C(\C)c1ccc(F)c(Cl)c1 -0.3%, COc1ccc2c(c1OC)C(=O)OC2Nc1nc(-c2ccccc2)cs1 (stereo not drawn) 12%, Cc1cccc(C(=O)NCCCN2CCCC2=O)c1 21.8%, C=CCNC(=O)c1cc(-c2ccccc2O)on1 45.7%, CCOC(=O)c1cc(NC(=O)c2ccc(Cl)cc2)c(=O)oc1-c1ccccc1 6.8%, Cn1c(=O)cc(OCCCC(=O)N2CCN(Cc3ccc4c(c3)OCO4)CC2)c2ccccc21 36.7%, Brc1ccc(/C=N/N2CCN(C3c4ccccc4-c4ccccc43)CC2)s1 11.5%, O=C(CN1CCN(C(=O)c2cccc(F)c2)CC1)Nc1ccccc1F 42.8%, O=C(Cc1c(O)c2ccccc2[nH]c1=O)NCc1ccccc1 4.1%, CCCCn1c(=S)[nH]c2ncccc2c1=O 10.8%, COc1ccc(-c2cc(C(F)(F)F)n3nc(C(=O)N4CCOCC4)c(Cl)c3n2)cc1 -7.1%, CCOC(=O)CNC(=O)CSc1nnnn1-c1cc(C)ccc1C 13.5%, CCOC(=O)N1CCN(C(=O)c2cn(C)c3ccc(S(=O)(=O)N4CCCC4)cc3c2=O)CC1 -12.6%, CC(C)NS(=O)(=O)c1ccc(NC(=O)C2CCCCC2)cc1 13.3%, Cc1cc(-c2cccs2)nc(-n2cccc2)n1 4.9%, COc1ccc(NC(=O)Nc2ccc3nc(C)c(C)nc3c2)cc1 3.2%, O=C(c1cccs1)N(C(=O)c1cccs1)c1ccccn1 23%, CNC(=O)/C(=C\C=C\c1ccccc1)NC(=O)c1ccc([N+](=O)[O-])cc1 23.9%, CC(C)c1ccc(NS(=O)(=O)c2cn(C)c(=O)n(C)c2=O)cc1 34%, Cn1c(=O)c2[nH]c(NCC3CCCO3)nc2n(-c2ccccc2)c1=O (stereo not drawn) -1%, NC(=O)c1ccsc1NC(=O)c1ccco1 38.9%, CCCc1[nH]nc2c1C(c1c(C)nn(-c3ccccc3)c1Cl)C(C#N)=C(N)O2 (stereo not drawn) 49.2%, Cc1cc(C)c(OCC(=O)N/N=C/c2ccco2)c(C)c1 41.2%

From PubChem BioAssay AID778 (Sanford-Burnham Center for Chemical Genomics, 2007)
